{
  "source": "the OligoGym collection",
  "data": [
    {"biological_target": "RDH8", "test": "pooled miR-30 sensor sort-seq; sequence = guide strand", "conditions": "shRNA", "values": [
      {"sequence": "TTCTGCATGGCAGCAAGGCTGA", "sensor-assay potency score (higher = more potent)": -1.12},
      {"sequence": "TCAAACTCGGTGACCACGGGGC", "sensor-assay potency score (higher = more potent)": -0.118},
      {"sequence": "TTGACGAGACGGACAGCTCCGA", "sensor-assay potency score (higher = more potent)": -0.0536},
      {"sequence": "TTGAAGGCCAAGGTTGAGGAGG", "sensor-assay potency score (higher = more potent)": -0.704},
      {"sequence": "ATCGTTGAAGATGACACCCTGC", "sensor-assay potency score (higher = more potent)": 0.0457},
      {"sequence": "ATCACTGCACACGTCCAGCTGG", "sensor-assay potency score (higher = more potent)": -0.715},
      {"sequence": "TTGAGCGTGGTCAGCGGCGAGT", "sensor-assay potency score (higher = more potent)": -1.34},
      {"sequence": "TAGCGGATGTTGGTCTGTCGGC", "sensor-assay potency score (higher = more potent)": -1.33},
      {"sequence": "TACAGCTGAGACACTGGGCCAC", "sensor-assay potency score (higher = more potent)": 0.00741},
      {"sequence": "ATGAAGAGTCTGTTCATCCTTT", "sensor-assay potency score (higher = more potent)": 0.345},
      {"sequence": "TCGAGTCGAGCTGATGACGTTG", "sensor-assay potency score (higher = more potent)": -0.883}
    ]},
    {"biological_target": "RECQL4", "test": "pooled miR-30 sensor sort-seq; sequence = guide strand", "conditions": "shRNA", "values": [
      {"sequence": "TTGTGGTGAAGGAACCAGTGGC", "sensor-assay potency score (higher = more potent)": 0.104},
      {"sequence": "TTCTGCAGGACAGATTCCCGTT", "sensor-assay potency score (higher = more potent)": -0.459},
      {"sequence": "TTCAGGAAACAAGACTCCTTGG", "sensor-assay potency score (higher = more potent)": -0.807},
      {"sequence": "TTGGTTGTGACTGTGGCACCAC", "sensor-assay potency score (higher = more potent)": 0.278},
      {"sequence": "TTTCTTCCGCCACTTCTGCTTC", "sensor-assay potency score (higher = more potent)": -1.04},
      {"sequence": "TATTTTCTCCAGAAGCGTCGGT", "sensor-assay potency score (higher = more potent)": 0.184},
      {"sequence": "AACAGCATCTGTGTCTTCCTCA", "sensor-assay potency score (higher = more potent)": 0.181},
      {"sequence": "TTATTCTGCATTTTGGAGCCTC", "sensor-assay potency score (higher = more potent)": 0.116},
      {"sequence": "TAGCACAGCAAAGTCTCGATGG", "sensor-assay potency score (higher = more potent)": -0.495},
      {"sequence": "TTGAAAACGTTTGCCTTGCAGC", "sensor-assay potency score (higher = more potent)": -0.47},
      {"sequence": "TTCTGCTTCATGTTGAGCCGTA", "sensor-assay potency score (higher = more potent)": 0.124},
      {"sequence": "TAGAGTGGCAGCACGGTGGGGT", "sensor-assay potency score (higher = more potent)": 0.669}
    ]},
    {"biological_target": "RELA", "test": "pooled miR-30 sensor sort-seq; sequence = guide strand", "conditions": "shRNA", "values": [
      {"sequence": "TTCATCATCAAACTGCAGCTGC", "sensor-assay potency score (higher = more potent)": 0.151},
      {"sequence": "TTCTATAGGAACTTGGAAGGGG", "sensor-assay potency score (higher = more potent)": 0.628},
      {"sequence": "TTTACGTTTCTCCTCAATCCGG", "sensor-assay potency score (higher = more potent)": -0.69},
      {"sequence": "TTTCTGCACCTTGTCACACAGT", "sensor-assay potency score (higher = more potent)": -0.991},
      {"sequence": "TTACGTTTCTCCTCAATCCGGT", "sensor-assay potency score (higher = more potent)": 0.444},
      {"sequence": "TTGAGCTCGGCAGTGTTGGGGG", "sensor-assay potency score (higher = more potent)": 0.294},
      {"sequence": "TCAATGATCTCCACATAGGGGC", "sensor-assay potency score (higher = more potent)": -0.148},
      {"sequence": "TTGGGGACAGAAGCTGAGCTGC", "sensor-assay potency score (higher = more potent)": -1.1},
      {"sequence": "TTGTCGGTGCACATCAGCTTGC", "sensor-assay potency score (higher = more potent)": -0.891},
      {"sequence": "TAGCCATTGATCTTGATGGTGG", "sensor-assay potency score (higher = more potent)": -0.637},
      {"sequence": "TATCTGTGCTCCTCTCGCCTGG", "sensor-assay potency score (higher = more potent)": -1},
      {"sequence": "TTTCCTACAAGCTCGTGGGGGT", "sensor-assay potency score (higher = more potent)": -0.0432}
    ]},
    {"biological_target": "REPS2", "test": "pooled miR-30 sensor sort-seq; sequence = guide strand", "conditions": "shRNA", "values": [
      {"sequence": "TTCTGTGATCTGGTGCAGCGTC", "sensor-assay potency score (higher = more potent)": -0.566},
      {"sequence": "TAGTACTTTTCAAAGCTTGTTT", "sensor-assay potency score (higher = more potent)": -0.389},
      {"sequence": "TTTTCTGGTCTGAATTTCCTAC", "sensor-assay potency score (higher = more potent)": -0.484},
      {"sequence": "TTTGACACAGTCAAACATCTAT", "sensor-assay potency score (higher = more potent)": -0.0627},
      {"sequence": "TTCTTGATGAACCTCCTTGAGC", "sensor-assay potency score (higher = more potent)": -1.27}
    ]}
  ]
}
